Test results: PubChem BioAssay (NCATS)
Inconclusive results are not listed. A call without a number means that no potency is given here. Calls of active or inactive are those of the source. Calls come from the whole dose curve; as a rule, active = well fitted activation curve with a large enough effect; inconclusive = small, poorly fitted or top-dose-only effect, or effect the other way; inactive = flat fitted curve, though single readings scatter.

assay: qHTS Assay for Identification of Small Molecule Agonists for Thrombopoietin (TPO) Signaling Pathway (AID 917); conditions: TPO signaling pathway reporter cells, agonist qHTS, stimulated with TPO at its EC50; series mostly up to 38.5 µM
Protocol: NIH Molecular Libraries Screening Centers Network [MLSCN]
NIH Chemical Genomics Center [NCGC]
The thrombopoietin (TPO) signaling pathway was assayed in murine Ba/F3 cells stably transfected with the human TPO receptor and a luciferase reporter gene controlled by the Glycoprotein IIb promoter (provided by Axxam). BaF3 cells are an IL-3-dependent pro B cell line that upon TPO stimulation, undergo cell division and induce the megakaryocyte marker, Glycoprotein IIb. The assay was screened at the EC50 of TPO (26 pM) to identify activators of the pathway.
NCGC Assay Protocol Summary:
Cells were maintained at 37 C and 5% CO2in RPMI with 10% fetal bovine serum, 0.5 ng/mL murine IL-3, 100U/ml penicillin and 100 ug/ml streptomycin. Prior to plating, cells were incubated overnight in medium without IL-3. Cells were plated at 250 cells/5uL/well into white solid 1536-well plates, 23 nL of compounds were delivered by a pin tool, and 1 uL of TPO (26 pM final concentration in IL-3 deficient medium) was added. Following 24 hrs of incubation at 37 C and 5% CO2, 4 uL of Steadylite detector mix (PerkinElmer) was added, the plates incubated at room temperature for 10 min and luminescence was measured for 10 s and 2X binning by a ViewLux detector (Perkin Elmer).
Potency is the fitted concentration of half-maximal effect.

Structure (SMILES) | Potency
CC(C)=CCC/C(C)=C/CC/C(C)=C/CSc1ccccc1C(=O)O | inactive
CNCC[C@H](Oc1ccccc1OC)c1ccccc1 | inactive
C[C@@](N)(C(=O)O)c1ccc(C(=O)O)cc1 | inactive
COc1cc2nc(N3CCN(C(=O)[C@H]4CCCO4)CC3)nc(N)c2cc1OC | inactive
CC[N+](CC)(CC)CC | inactive
COc1ccccc1N1CCN(C[C@@H](O)COc2cccc3ccccc23)CC1 | inactive
O=C(O)c1cc(=O)c2ccc(Cl)cc2[nH]1 | inactive
O=C(NCCNC[C@@H](O)COc1ccc(O)cc1)N1CCOCC1 | inactive
CC(N)=NCCC[C@H](N)C(=O)O | inactive
N[C@]1(C(=O)O)CCc2cc(C(=O)O)ccc21 | inactive
C[C@@H](/C=C\c1cccc(Oc2ccc(F)cc2)c1)N(O)C(N)=O | inactive
NS(=O)(=O)c1cc2c(cc1Cl)N[C@@H]([C@@H]1C[C@@H]3C=C[C@H]1C3)NS2(=O)=O | inactive
O=C(O)[C@H]1CN(CCCP(=O)(O)O)CCN1 | inactive
NC(N)=NN=Cc1c(Cl)cccc1Cl | inactive
CCCn1c(=O)c2[nH]c(-c3ccc(OCC(=O)Nc4ccc(C#N)cc4)cc3)nc2n(CCC)c1=O | inactive
CCN(Cc1ccncc1)C(=O)[C@@H](CO)c1ccccc1 | inactive
C[C@@H]1CCN=C(N)S1 | inactive
O=C1CC[C@H](N2C(=O)c3ccccc3C2=O)C(=O)N1 | inactive
CC#CCOC(=O)c1c(C)nc2sc3c(c2c1N)CC[C@@H](O)C3 | inactive
COc1ccc(CCN(C)CCC[C@@](C#N)(c2ccc(OC)c(OC)c2)C(C)C)cc1OC | inactive

Structure (SMILES) | Potency
N[C@@H](CO)C(=O)O | inactive
O=C(Nc1cc(C(=O)Nc2ccc(S(=O)(=O)O)cc2S(=O)(=O)O)cc(C(=O)Nc2ccc(S(=O)(=O)O)cc2S(=O)(=O)O)c1)Nc1cc(C(=O)Nc2ccc(S(=O)(=O)O)cc2S(=O)(=O)O)cc(C(=O)Nc2ccc(S(=O)(=O)O)cc2S(=O)(=O)O)c1 | inactive
CC(N)=NCc1cccc(CN)c1 | inactive
CC1=C(\C=C/C(C)=C/C=C\C(C)=C\C(=O)O)C(C)(C)CCC1 | inactive
COc1ccccc1NC(=O)Nc1nc(-c2cccnc2)nc2ccccc12 | inactive
CN1CCN(CCC=C2c3ccccc3Sc3ccc(S(=O)(=O)N(C)C)cc32)CC1 | inactive
CCOC(=O)[C@@]12C[C@@H]1/C(=N/O)c1ccccc1O2 | inactive
CC[C@H](C)C(=O)O[C@H]1CCC=C2C=C[C@H](C)[C@H](CC[C@@H]3C[C@H](O)CC(=O)O3)[C@H]21 | inactive
Fc1cccc(/C=N\N=C/c2cccc(F)c2)c1 | 3.16 µM (active)
N[C@@H]1CCN(O)C1=O | inactive
CC(C)NC[C@H](O)c1ccc(NS(C)(=O)=O)cc1 | inactive
CCn1ccnc1C[C@@H]1COc2ccccc2O1 | inactive
N#C/C(=C\c1ccc(O)c(O)c1)C(=O)Nc1ccccc1 | inactive
COc1[nH]c2ccc(F)cc2c1C(=O)OCC1CCN(CCNS(C)(=O)=O)CC1 | inactive
COC(=O)c1c(-c2cc(OC)c(OC)c(OC)c2)c2ccnc(OCc3ncccn3)c2c(=O)n1Cc1ccnc(C)c1 | inactive
Cc1cccc(/C=C\c2ccccc2)n1 | 2 µM (active)
CN(C)c1ccc(/C=C2/C(=O)Nc3ccccc32)cc1 | 0.0631 µM (active)
CC(C)(C)NC[C@H](O)COc1cccc2[nH]c(=O)[nH]c12 | inactive
C[C@]12CC3CC(N)(C1)C[C@@](C)(C3)C2 | inactive
Cc1cccc(C)c1NC(=O)C[N+](C)(C)C | inactive
